Source: PubChem BioAssay (EPA / NIEHS)
Activity calls are given as the source filed them. Rule for the calls: active = hit-call score of the fitted dose curve at least 0.9, where 1 is the maximum; inactive = score below 0.9.

Experiments:
Details in all cases: mRNA level, 48 h; actives raise or lower the signal
CYP2E1 (gene 1571) = experiment: LTEA_HepaRG_CYP2E1: Life Technologies and Expression Analysis (LTEA) Assay for CYP2E1 using HepaRG (AID 2283485)
In short: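 HepaRG cells in serum-free induction medium exposed 48 h to test chemicals, 8 half-log concentrations up to 100 uM in 0.5% DMSO, duplicate. CYP2E1 mRNA by qRT-PCR, normalized to ACTB, GAPDH, POLR2A; bidirectional fit versus DMSO.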

CYP4A11 (gene 1579) = experiment: LTEA_HepaRG_CYP4A11: Life Technologies and Expression Analysis (LTEA) Assay for CYP4A11 using HepaRG (AID 2283486)
In short: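 Differentiated HepaRG cells, 48 h after plating, exposed in duplicate for 48 h to 8 half-log concentrations up to 100 uM in 0.5% DMSO in serum-free induction medium. CYP4A11 mRNA measured by TaqMan qRT-PCR, normalized to ACTB, GAPDH and POLR2A.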

[1] = read-out: Cytochrome P450 3A4 (Homo sapiens) (UniProt P08684); experiment: LTEA_HepaRG_CYP3A4: Life Technologies and Expression Analysis (LTEA) Assay for CYP3A4 using HepaRG (AID 2283487)
In short: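 CYP3A4 transcript measured by TaqMan qRT-PCR and normalized to three housekeeping genes after 48 h chemical exposure of human HepaRG cells. Top concentration 100 uM, half-log steps, 0.5% DMSO vehicle; gain or loss fitted against DMSO baseline.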

[2] = read-out: DNA damage-inducible transcript 3 (DDIT3), DDIT3 (gene 1649); experiment: LTEA_HepaRG_DDIT3: Life Technologies and Expression Analysis (LTEA) Assay for DNA damage-inducible transcript 3 (DDIT3) using HepaRG (AID 2283488)
In short: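 Differentiated human HepaRG cells in serum-free induction medium were exposed in duplicate for 48 h to 8 concentrations (top 100 uM, half-log steps, 0.5% DMSO). DDIT3 mRNA measured by TaqMan qRT-PCR, normalized to ACTB/GAPDH/POLR2A; bidirectional fit versus DMSO.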

[3] = read-out: Pro-epidermal growth factor (Homo sapiens) (UniProt P01133); experiment: LTEA_HepaRG_EGF: Life Technologies and Expression Analysis (LTEA) Assay for Epidermal growth factor (EGF) using HepaRG (AID 2283489)
In short: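 HepaRG cells (~100,000/well, 48 h pre-culture) exposed in duplicate for 48 h in serum-free induction medium to 8 half-log concentrations up to 100 uM in 0.5% DMSO. EGF mRNA by qRT-PCR, normalized to ACTB/GAPDH/POLR2A; bidirectional fit versus DMSO.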

[4] = read-out: Early growth response protein 1 (EGR1) transcription factor, EGR1 (gene 1958); experiment: LTEA_HepaRG_EGR1: Life Technologies and Expression Analysis (LTEA) Assay for Early growth response protein 1 (EGR1) transcription factor using HepaRG (AID 2283490)
In short: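 Differentiated HepaRG cells in serum-free induction medium exposed 48 hours, duplicate, to 8 half-log concentrations up to 100 uM in 0.5% DMSO. EGR1 mRNA measured by TaqMan qRT-PCR, normalized to ACTB, GAPDH, POLR2A; bidirectional fit versus DMSO.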

[5] = read-out: Ezrin (EZR), EZR (gene 7430); experiment: LTEA_HepaRG_EZR: Life Technologies and Expression Analysis (LTEA) Assay for Ezrin (EZR) using HepaRG (AID 2283491)
In short: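 HepaRG, 48 h chemical exposure, 8-pt half-log series from 100 uM, 0.5% DMSO vehicle, duplicates. Read-out: EZR mRNA by TaqMan qRT-PCR (Fluidigm array), housekeeping-normalized; bidirectional curve fit vs DMSO baseline.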

[6] = read-out: Cytochrome P450 3A7 (Homo sapiens) (UniProt P24462); experiment: LTEA_HepaRG_CYP3A7: Life Technologies and Expression Analysis (LTEA) Assay for CYP3A7 using HepaRG (AID 2283492)
In short: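 Differentiated HepaRG cells in serum-free induction medium exposed 48 h in duplicate to 8-point half-log series from 100 uM top in 0.5% DMSO. CYP3A7 mRNA by qRT-PCR, normalized to ACTB/GAPDH/POLR2A, bidirectional fit versus DMSO.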

CYP3A5 (gene 1577) = experiment: LTEA_HepaRG_CYP3A5: Life Technologies and Expression Analysis (LTEA) Assay for CYP3A5 using HepaRG (AID 2283493)
In short: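 Differentiated HepaRG cells in serum-free induction medium were dosed 48 h with test chemicals (8-point half-log series, top 100 uM, 0.5% DMSO, duplicate). CYP3A5 mRNA measured by qRT-PCR, normalized to ACTB, GAPDH, POLR2A; bidirectional fit versus DMSO.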

[7] = read-out: Fatty Acid-Binding Protein 1 (FABP1), FABP1 (gene 2168); experiment: LTEA_HepaRG_FABP1: Life Technologies and Expression Analysis (LTEA) Assay for Fatty Acid-Binding Protein 1 (FABP1) using HepaRG (AID 2283494)
In short: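 Differentiated human HepaRG cells exposed 48 h in serum-free induction medium to eight half-log concentrations up to 100 uM (0.5% DMSO), duplicate. FABP1 mRNA by qRT-PCR, normalised to ACTB, GAPDH, POLR2A; bidirectional fitting against DMSO.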

[8] = read-out: Cytochrome P450 4A22 (Homo sapiens) (UniProt Q5TCH4); experiment: LTEA_HepaRG_CYP4A22: Life Technologies and Expression Analysis (LTEA) Assay for Cytochrome P450 4A22 (CYP4A22) using HepaRG (AID 2283495)
In short: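 Differentiated HepaRG cells in serum-free induction medium exposed 48 h in duplicate to eight half-log concentrations up to 100 uM in 0.5% DMSO. CYP4A22 mRNA quantified by TaqMan qRT-PCR, normalized to ACTB, GAPDH and POLR2A; bidirectional fit versus DMSO.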

[9] = read-out: Cytochrome P450 7A1 (Homo sapiens) (UniProt P22680); experiment: LTEA_HepaRG_CYP7A1: Life Technologies and Expression Analysis (LTEA) Assay for Cytochrome P450 7A1 (CYP7A1) using HepaRG (AID 2283496)
In short: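 Gene expression endpoint in human HepaRG liver cells treated for 48 h with test chemicals (up to 100 uM, 0.5% DMSO). Values come from bidirectional concentration-response fitting versus DMSO.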

[10] = read-out: Glutathione S-Transferase (GSTA2), GSTA2 (gene 2939); experiment: LTEA_HepaRG_GSTA2: Life Technologies and Expression Analysis (LTEA) Assay for Glutathione S-Transferase (GSTA2) using HepaRG (AID 2283497)
In short: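 Differentiated human HepaRG cells were exposed in duplicate for 48 h in serum-free induction medium, 8 points from 100 uM top in half-log steps, 0.5% DMSO. GSTA2 mRNA was measured by TaqMan qRT-PCR, normalized to ACTB, GAPDH and POLR2A; bidirectional fit versus DMSO.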

[11] = read-out: Glutamate-cysteine ligase catalytic (GCLC), GCLC (gene 2729); experiment: LTEA_HepaRG_GCLC: Life Technologies and Expression Analysis (LTEA) Assay for Glutamate-cysteine ligase catalytic (GCLC) using HepaRG (AID 2283498)
In short: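 Differentiated HepaRG cells exposed 48 h in serum-free induction medium, eight-point half-log series topping at 100 uM in 0.5% DMSO, duplicates. GCLC mRNA by qRT-PCR normalized to ACTB, GAPDH and POLR2A, fitted bidirectionally versus DMSO.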

[12] = read-out: growth arrest and DNA damage 45 (GADD45G), GADD45G (gene 10912); experiment: LTEA_HepaRG_GADD45G: Life Technologies and Expression Analysis (LTEA) Assay for growth arrest and DNA damage 45 (GADD45G) using HepaRG (AID 2283499)
In short: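 Differentiated human HepaRG cells, 48 h post-plating, exposed 48 h in serum-free induction medium to 8 half-log concentrations (top 100 uM, 0.5% DMSO) in duplicate. GADD45G mRNA measured by Fluidigm TaqMan qRT-PCR, normalized to ACTB, GAPDH, POLR2A; bidirectional fit versus DMSO.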

[13] = read-out: Glutamate-cysteine ligase regulatory (GCLM), GCLM (gene 2730); experiment: LTEA_HepaRG_GCLM: Life Technologies and Expression Analysis (LTEA) Assay for Glutamate-cysteine ligase regulatory (GCLM) using HepaRG (AID 2283500)
In short: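 Differentiated human HepaRG cells exposed 48 h in serum-free induction medium to 8-point half-log concentrations (top 100 uM, 0.5% DMSO), in duplicate. GCLM mRNA quantified by qRT-PCR, normalized to ACTB, GAPDH, POLR2A; bidirectional fitting versus DMSO.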

[14] = read-out: Glutathione S-transferase M3 (GSTM3), GSTM3 (gene 2947); experiment: LTEA_HepaRG_GSTM3: Life Technologies and Expression Analysis (LTEA) Assay for Glutathione S-transferase M3 (GSTM3) using HepaRG (AID 2283501)
In short: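 Differentiated human HepaRG cells were exposed in duplicate for 48 h in serum-free induction medium, 8 points from 100 uM top in half-log steps, 0.5% DMSO. GSTM3 mRNA was measured by TaqMan qRT-PCR, normalized to ACTB, GAPDH and POLR2A; bidirectional fit versus DMSO.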

[15] = read-out: Heat shock 70 kDa protein 1 (HSPA1A), gene 3303; experiment: LTEA_HepaRG_HSPA1A: Life Technologies and Expression Analysis (LTEA) Assay for Heat shock 70 kDa protein 1 (HSPA1A) using HepaRG (AID 2283502)
In short: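 Differentiated human HepaRG cells in serum-free induction medium were exposed in duplicate for 48 h to eight concentrations (top 100 uM, half-log steps, 0.5% DMSO). HSPA1A mRNA was quantified by qRT-PCR, normalized to ACTB, GAPDH and POLR2A, and fitted bidirectionally against DMSO.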

[16] = read-out: Hypoxia-inducible factor 1-alpha (Homo sapiens) (UniProt Q16665); experiment: LTEA_HepaRG_HIF1A: Life Technologies and Expression Analysis (LTEA) Assay for Hypoxia-inducible factor 1 (HIF1A) Trancription factor using HepaRG (AID 2283503)
In short: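 HepaRG, 48 h exposure, 8-pt half-log series from 100 uM, 0.5% DMSO vehicle, duplicates. Readout: HIF1A transcript by qRT-PCR (Fluidigm array), housekeeping-normalised. Bidirectional curve fit vs DMSO baseline.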

[17] = read-out: 3-Hydroxy-3-Methylglutaryl-CoA Synthase 2 (HMGCS2), HMGCS2 (gene 3158); experiment: LTEA_HepaRG_HMGCS2: Life Technologies and Expression Analysis (LTEA) Assay for 3-Hydroxy-3-Methylglutaryl-CoA Synthase 2 (HMGCS2) using HepaRG (AID 2283504)
In short: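 Human HepaRG cells in serum-free induction medium were exposed in duplicate for 48 h to 8-point half-log series from 100 uM top in 0.5% DMSO. HMGCS2 mRNA measured by TaqMan qRT-PCR, normalised to ACTB, GAPDH, POLR2A; bidirectional fit versus DMSO.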

Measured: AC50

Chain of Cytochrome P450 3A7 (Homo sapiens) (P24462 whole entry, looked up): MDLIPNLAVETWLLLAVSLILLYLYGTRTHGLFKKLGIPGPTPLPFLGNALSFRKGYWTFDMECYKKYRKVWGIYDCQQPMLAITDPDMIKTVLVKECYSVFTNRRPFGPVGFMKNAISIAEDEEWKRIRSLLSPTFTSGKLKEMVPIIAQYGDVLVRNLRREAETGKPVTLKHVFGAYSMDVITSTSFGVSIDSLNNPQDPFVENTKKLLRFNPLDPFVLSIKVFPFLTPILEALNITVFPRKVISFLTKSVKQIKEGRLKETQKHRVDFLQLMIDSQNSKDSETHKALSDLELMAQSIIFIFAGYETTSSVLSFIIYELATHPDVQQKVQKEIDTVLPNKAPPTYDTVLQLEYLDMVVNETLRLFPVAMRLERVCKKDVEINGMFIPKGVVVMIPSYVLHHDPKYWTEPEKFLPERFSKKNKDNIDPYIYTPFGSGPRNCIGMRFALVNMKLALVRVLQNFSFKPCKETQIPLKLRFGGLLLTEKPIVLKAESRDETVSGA
Chain of Hypoxia-inducible factor 1-alpha (Homo sapiens) (Q16665 whole entry, looked up): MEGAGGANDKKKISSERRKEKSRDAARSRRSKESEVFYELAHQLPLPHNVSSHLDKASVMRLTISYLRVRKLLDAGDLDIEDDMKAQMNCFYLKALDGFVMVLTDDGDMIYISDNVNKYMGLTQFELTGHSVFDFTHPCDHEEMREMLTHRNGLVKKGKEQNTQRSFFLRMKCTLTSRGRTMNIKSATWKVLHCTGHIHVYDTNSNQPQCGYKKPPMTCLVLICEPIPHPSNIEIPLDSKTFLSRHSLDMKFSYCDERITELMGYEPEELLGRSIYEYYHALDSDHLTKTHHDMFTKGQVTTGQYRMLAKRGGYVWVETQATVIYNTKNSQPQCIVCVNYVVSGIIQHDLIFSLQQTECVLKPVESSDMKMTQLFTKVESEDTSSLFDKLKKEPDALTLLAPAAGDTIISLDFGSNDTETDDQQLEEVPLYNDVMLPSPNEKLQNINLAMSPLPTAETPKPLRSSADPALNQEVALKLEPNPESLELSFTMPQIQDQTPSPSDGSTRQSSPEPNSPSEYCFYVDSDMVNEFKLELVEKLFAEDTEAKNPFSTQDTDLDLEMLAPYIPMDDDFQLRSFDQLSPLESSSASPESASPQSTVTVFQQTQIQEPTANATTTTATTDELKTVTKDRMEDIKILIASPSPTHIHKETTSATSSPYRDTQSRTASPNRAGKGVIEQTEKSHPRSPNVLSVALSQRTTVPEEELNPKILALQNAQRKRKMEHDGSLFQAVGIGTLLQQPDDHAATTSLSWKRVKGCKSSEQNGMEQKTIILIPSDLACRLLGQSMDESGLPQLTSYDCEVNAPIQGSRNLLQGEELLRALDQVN
Chain of Cytochrome P450 3A4 (Homo sapiens) (P08684 whole entry, looked up): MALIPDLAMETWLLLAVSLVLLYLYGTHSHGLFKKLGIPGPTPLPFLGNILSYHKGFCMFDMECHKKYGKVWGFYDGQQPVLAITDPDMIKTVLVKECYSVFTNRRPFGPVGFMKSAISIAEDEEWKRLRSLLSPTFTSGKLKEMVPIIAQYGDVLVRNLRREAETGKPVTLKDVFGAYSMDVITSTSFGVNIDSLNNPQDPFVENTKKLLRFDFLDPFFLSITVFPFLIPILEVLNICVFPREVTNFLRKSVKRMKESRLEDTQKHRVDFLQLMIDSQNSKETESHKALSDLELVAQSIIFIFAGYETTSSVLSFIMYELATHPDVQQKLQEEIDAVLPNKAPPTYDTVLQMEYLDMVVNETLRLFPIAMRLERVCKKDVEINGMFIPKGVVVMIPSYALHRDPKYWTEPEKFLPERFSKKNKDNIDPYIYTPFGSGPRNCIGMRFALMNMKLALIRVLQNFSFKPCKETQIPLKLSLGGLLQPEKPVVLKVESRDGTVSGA

O=C(NC(=O)c1c(F)cccc1F)Nc1cc(Cl)c(OC(F)(F)C(F)F)c(Cl)c1
active: CYP2E1 (gene 1571) 11.6 µM | [7] 25.1 µM | [9] 13.6 µM | [17] 34.7 µM
inactive: all other assays above

O=S(=O)(O)C(F)(F)C(F)(F)C(F)(F)C(F)(F)F
inactive: all assays above

COc1ccc(O)c(C(C)(C)C)c1
active: [1] 66.4 µM
inactive: all other assays above

C[C@]12CCC(=O)C=C1CC[C@@H]1[C@@H]2CC[C@@]2(C)[C@H]1CC[C@]2(C)O
active: CYP4A11 (gene 1579) 73.6 µM | [2] 80 µM | [8] 69.8 µM | [9] 1.9 µM | [17] 69 µM
not listed: CYP2E1 (gene 1571)
inactive: all other assays above

Clc1ccc(C(Cl)(Cl)Cl)cc1
not listed: CYP2E1 (gene 1571)
inactive: all other assays above

O=NN(c1ccccc1)c1ccccc1
active: CYP4A11 (gene 1579) 50 µM | [8] 50 µM
inactive: all other assays above

Cc1cc2c3c(c1)C(c1ccccc1)=N[C@@H](NC(=O)c1ccncc1)C(=O)N3CC2
active: CYP2E1 (gene 1571) 17.9 µM | CYP4A11 (gene 1579) 40.4 µM | [1] 3.86 µM | [2] 75.6 µM | [5] 50 µM | [6] 12.2 µM | [7] 50 µM | [8] 36 µM | [9] 50 µM | [15] 50 µM | [17] 71.2 µM
inactive: [3] | [4] | CYP3A5 (gene 1577) | [10] | [11] | [12] | [13] | [14] | [16]

Cc1cccc(C)c1N
active: [5] 0.364 µM
inactive: all other assays above

CC(C)C(=O)OCC(C)(C)C(OC(=O)C(C)C)C(C)C (configuration not stated)
not listed: CYP2E1 (gene 1571)
inactive: all other assays above

CC(c1ccc(O)cc1)(c1ccc(O)cc1)c1ccc(O)cc1
inactive: CYP4A11 (gene 1579) | [2] | [3] | [8] | [13] | [14] | [15] | [16]
active: CYP2E1 (gene 1571) 80.5 µM | [1] 23.6 µM | [4] 81 µM | [5] 38.7 µM | [6] 20.7 µM | CYP3A5 (gene 1577) 37.1 µM | [7] 75.8 µM | [9] 67 µM | [10] 37.3 µM | [11] 73.4 µM | [12] 75.1 µM | [17] 85.1 µM

Cc1cc(-c2ccc(N)c(C)c2)ccc1N
active: CYP2E1 (gene 1571) 16.3 µM | [7] 24.9 µM | [9] 9.92 µM | [12] 26 µM | [17] 19.3 µM
inactive: all other assays above

CCCCCCCCCc1ccc(O)cc1
active: CYP4A11 (gene 1579) 33.5 µM | [7] 50 µM | [8] 31.9 µM | [17] 50 µM
inactive: all other assays above
